Out of some 350,000 compounds screened, about 1,900 (0.54%) were called active. Only a selection was taken, and actives are over-represented in it overall. Values without a mark were called inactive.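 How the source made its calls: active means mean inhibition across replicates at least about 35%, with every replicate also reaching that limit (limit read from the data); inconclusive means only one of the two criteria met; inactive means neither criterion met.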

For orientation: inhibition means the change of the read-out against control, counted positive when it falls.

In this test the target is Caspase-6 (Homo sapiens) (UniProt P55212). The experiment in a line: inhibition of CASP6 peptide cleavage – biochemical, VEID-R110 fluorescence, single point, set 2, primary screen (AID 686996).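 Further: 0% = median of neutral control wells and 100% = no fluorescence left.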 The conditions noted are these: purified caspase-6, Z-VEID-R110 cleavage fluorescence; at 12.5 µM; active compounds read high.
Chain of Caspase-6 (Homo sapiens) (P55212 24-179 limits assumed): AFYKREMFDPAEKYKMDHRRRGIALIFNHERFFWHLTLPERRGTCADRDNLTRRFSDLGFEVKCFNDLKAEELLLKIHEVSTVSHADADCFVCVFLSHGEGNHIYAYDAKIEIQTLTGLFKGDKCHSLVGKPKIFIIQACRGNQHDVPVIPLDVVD
Chain of Caspase-6 (Homo sapiens) (P55212 194-293 limits assumed): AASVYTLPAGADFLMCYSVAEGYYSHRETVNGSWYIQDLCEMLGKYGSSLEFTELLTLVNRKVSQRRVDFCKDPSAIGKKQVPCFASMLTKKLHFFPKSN
Consider `Cc1cc(N=Nc2ccc3ccccc3c2)ccc1O`, for which the inhibition was 2.65%. In the case of `C[C@@H]1CN([C@H](C)CO)C(=O)c2cc(-c3cccc(C#N)c3)cnc2O[C@H]1CN(C)C(=O)C1CCC1` it was -1.37%; in that of `Cc1ccc(S(=O)(=O)/N=C2\C=C(NS(=O)(=O)c3ccc(C)cc3)C(=O)c3ccccc32)cc1`, 62.8% (active). Regarding `C[C@@H]1CN([C@@H](C)CO)C(=O)c2cccc(NC(=O)Nc3ccc4c(c3)OCO4)c2O[C@H]1CN(C)C(=O)Nc1cccc2ccccc12`, the inhibition is -2.55%. With `Cc1noc(C)c1S(=O)(=O)N(C)C[C@H]1OCCCC[C@@H](C)Oc2ccc(NC(=O)C3CCCCC3)cc2C(=O)N([C@H](C)CO)C[C@@H]1C`, the inhibition was -3.38%. `CCOC(=O)C1=C(C(=O)OCC)C2N(Cc3ccc(C#N)cc3)c3ccccc3[C@@]23C[C@@H](C(=O)OC)N(S(=O)(=O)c2ccc(F)cc2)C3=N1` (some centres not stated): the inhibition is -0.093%. `CC(C)(C)S(=O)N1Cc2cc(C(=O)NCCCN3CCOCC3)nc(-c3cccc(-c4cc5ccccc5o4)c3)c2[C@H]1CCO` (some centres not stated): the inhibition was -2.64%. Under `COc1ccc2nc(-c3ccccn3)ccc2c1` stands -1.05%; under `Cc1c(C(=O)Nc2ccccc2)sc2nc3n(c(=O)c12)CCCCC3`, 14.7%; under `CCCN1C[C@@H](C)[C@@H](OC)CN(C)C(=O)c2cc(NC(=O)NC3CCCCC3)ccc2OC[C@H]1C`, 0.443%. With `COc1ccc(NC(=O)N(C)C[C@H]2OCCCC[C@H](C)Oc3ccc(NS(C)(=O)=O)cc3C(=O)N([C@H](C)CO)C[C@@H]2C)cc1`, the inhibition was -0.91%. Take `CC(=O)N1[C@@H](CO)[C@@H](c2ccc(C3=CCCC3)cc2)C12CN(C(=O)C1CC1)C2`: the inhibition was 0.171%. With `Oc1ccc(N=Cc2c(O)ccc3ccccc23)cc1`, the inhibition is 36.4% (active). Regarding `COc1cccc(NC(=O)Nc2ccc3c(c2)C(=O)N(C)[C@@H]2CC[C@@H](CC(=O)NCCc4ccccc4)O[C@H]2CO3)c1`, the inhibition is 1.41%.

In the case of `O=C(c1ccc2c(c1)OCO2)N1CC(=O)N2[C@H](C1)[C@@H](c1ccc(C#Cc3ccccc3)cc1)[C@@H]2CO`, the inhibition is -1.08%. Turning to `O=C(CCC(=O)c1ccccc1)NCc1cccc(C(F)(F)F)c1`, the inhibition is -0.291%. As to `COc1ccc(S(=O)(=O)N(CC(=O)N/N=C/c2ccc(C(=O)O)cc2)Cc2ccccc2)cc1OC`, the inhibition is 3.65%. Consider `Cc1cccc(NC(=S)NCc2ccc3[nH]c4c(c3c2)CCCC4)c1`, for which the inhibition is -0.948%. Regarding `Cc1ccc(S(=O)(=O)Nc2ccc3c(c2)C(=O)N([C@@H](C)CO)C[C@@H](C)[C@H](CN(C)Cc2ccc(Cl)c(Cl)c2)OCCCC[C@@H](C)O3)cc1`, the inhibition was -0.785%. Take `CCN1[C@@H]2Cn3c(ccc(C4=CCCCC4)c3=O)[C@H]1[C@@H](C(=O)N1CCCCC1)[C@@H]2CO`: the inhibition was 1.04%. As for `Cc1ccc(S(=O)(=O)N2CCN(C(=O)COC(=O)c3c(C)cc(C)cc3C)CC2)c(C)c1`, the inhibition was 0.238%. Take `C[C@H](CO)N1C[C@H](C)[C@H](CN(C)CC2CCCC2)Oc2ncc(Br)cc2C1=O`: the inhibition was 0.088%. In the case of `C[C@@H]1CN([C@H](C)CO)C(=O)Cc2cc(NC(=O)Cc3ccccc3)ccc2O[C@H]1CN(C)S(=O)(=O)c1cccs1` it was -1.84%; in that of `O=C(C[C@H]1CC[C@@H](NC(=O)Nc2ccc(F)cc2)[C@H](CO)O1)NCc1cccc(F)c1`, -1.29%. For `COc1ccc2c3c(n(C)c2c1)[C@@H](CO)N(C)CC31CN(CC2CC2)C1`, the inhibition was -5.67%. Turning to `COc1ccc(NS(=O)(=O)c2cccc3nsnc23)cc1Cl`, the inhibition was -0.203%. For the compound `CC(C)(C)S(=O)N1Cc2cc(C(=O)O)nc(-c3cccc(-c4cc5ccccc5o4)c3)c2[C@@H]1CCO` (some centres not stated), the inhibition is 37.1% (active). As for `COc1ccc(Cl)cc1N(CC(=O)N/N=C/c1ccc(OCC(N)=O)cc1)S(C)(=O)=O`, the inhibition was 49.4% (active). Take `CN(C)CCCNC(=O)C[C@H]1CC[C@H]2[C@@H](COC[C@H](O)CN2C(=O)c2ccncc2)O1`: the inhibition is 0.773%. Regarding `CN(CCOc1ccccc1)C(=O)c1cc(-c2ccco2)nc2ccccc12`, the inhibition was 4.78%.

For the compound `O=C(Nc1ccc(-c2ccccc2)cc1)[C@@H]1[C@@H](CO)[C@@H]2Cn3c(cccc3=O)[C@H]1N2Cc1ccncc1`, the inhibition was 0.424%. In the case of `COc1cc(C(=O)NCC(c2ccco2)N2CCCC2)ccc1OCc1ccccc1` (configuration not stated), the inhibition was -1.23%. Consider `COc1cc(NC(=O)COC(=O)c2ccc([N+](=O)[O-])s2)cc(OC)c1OC`, for which the inhibition is 87.1% (active).

As to `CO[C@H]1CN(C)C(=O)c2cc(NC(=O)Nc3cccc(F)c3)ccc2OC[C@@H](C)N(C)C[C@@H]1C`, the inhibition is -5.35%. On to `Cc1ccc(S(=O)(=O)CCC(=O)OCC(=O)NCCc2ccc(S(N)(=O)=O)cc2)cc1`, for which the inhibition is 1.6%. In the case of `CC(C)(O)C#Cc1ccc([C@H]2[C@@H](CO)N3CCCCN(C(=O)c4ccncc4)C[C@H]23)cc1`, the inhibition was 1.18%. Turning to `CC(=O)N1CC2(C1)[C@H](c1ccccc1)[C@@H](CO)N2C(=O)Cc1ccccc1`, the inhibition is 0.826%. As to `CCOC(=O)c1ccc(NC(=O)c2c(NCc3ccccc3)[nH]c(=O)[nH]c2=O)cc1`, the inhibition was 0.97%.

On to `O=C(COC(=O)c1ccccc1O)NCc1ccco1`, for which the inhibition was 38.4% (active). In the case of `C[C@H](CO)N1C[C@H](C)[C@H](CN(C)C(=O)C2CCOCC2)Oc2ncc(-c3ccccc3F)cc2C1=O`, the inhibition is -2.04%. Turning to `COc1ccc(Cl)cc1N(CC(=O)N1CCCCC1)S(C)(=O)=O`, the inhibition is 5.56%. As for `N#CC1=C(N)Oc2cc(N)ccc2C1c1ccccc1` (configuration not stated), the inhibition is 37% (active).

With `COCC(=O)N1[C@@H](CO)[C@H](c2ccccc2)C12CN(C(=O)NC1CCCCC1)C2`, the inhibition was -0.716%.

On to `C[C@@H]1C[C@@H]2O[C@H]2/C=C\C=C\C(=O)Cc2c(Cl)c(O)cc(O)c2C(=O)O1`, for which the inhibition was 37.4% (active).

Consider `CNS(=O)(=O)c1cccc(C(=O)OCC(=O)N2c3ccccc3NC(=O)C2(C)C)c1`, for which the inhibition is 35.9% (active). With `COC(=O)CCCCC1=CCC2C(=O)C=C(O)C2C1` (configuration not stated), the inhibition was 70.5% (active). Consider `N#CC1=C(N)Oc2c(ccc3cccnc23)C1c1ccncc1` (configuration not stated), for which the inhibition was 3.1%.

`C[C@H](O)C#Cc1ccc2c(c1)O[C@@H](CN(C)Cc1cncnc1)[C@H](C)CN([C@H](C)CO)S2(=O)=O`: the inhibition is -2.4%. Under `C/C=C/c1ccccc1[C@@H]1[C@@H](CO)N(C(=O)CN2CCOCC2)[C@H]1C#N` stands -0.139%; under `O=C(Cc1ccccc1)N[C@H]1C=C[C@H](CC(=O)N2CCCCC2)O[C@@H]1CO`, -1.28%; under `CN(C)CC(=O)N[C@H]1CC[C@H](CCNC(=O)Nc2ccc(F)cc2)O[C@H]1CO`, 2.23%.

As to `O=C(C1CCC1)N1CC[C@@H]2[C@H]1c1cc(C#Cc3ccc(F)cc3)ccc1N[C@@H]2CO`, the inhibition was 1.04%. Under `Cc1cc(C(=O)OCC(=O)N2c3ccccc3NC(=O)C2(C)C)c(C)n1-c1ccccc1` stands -1.9%; under `C=CCn1c(=S)[nH]c2scc(-c3ccco3)c2c1=O`, 80.7% (active); under `O=C(N[C@@H]1CC[C@@H](CC(=O)N2CCc3ccccc3C2)O[C@H]1CO)C1CC1`, -3.42%. In the case of `C[C@H](CO)N1C[C@H](C)[C@H](CN(C)S(C)(=O)=O)Oc2ccc(NC(=O)CCCN(C)C)cc2C1=O` it was -7.82%; in that of `COc1ccc(C(=O)COC(=O)c2ccc([N+](=O)[O-])s2)cc1OC`, 0.899%; in that of `C#CCN1C(Cc2ccccc2)C(=O)O[C@H](C2CCCCC2)[C@@H]1/C=C/C1CC1` (some centres not stated), -4.1%. As to `COc1c(O)cc2oc(-c3ccc(O)c(O)c3)cc(=O)c2c1O`, the inhibition is 39.1% (active). As for `C[C@H]1CN([C@@H](C)CO)S(=O)(=O)c2ccc(-c3ccncc3)cc2O[C@H]1CN(C)S(C)(=O)=O`, the inhibition is -2.14%.

`O=C(NNC(=O)c1ccccc1O)c1ccccc1O`: the inhibition was 73.9% (active).

With `COc1ccc(S(=O)(=O)N2CCC(C(=O)OCC(=O)c3ccccc3)CC2)cc1[N+](=O)[O-]`, the inhibition was -8.89%. Turning to `CCCN1[C@H](C(=O)N[C@H](C)c2ccccc2)[C@@H](CO)[C@@H]2Cn3c(ccc(-c4ccccc4)c3=O)[C@@H]21`, the inhibition is -1.76%.

With `COc1ccc2c3c([nH]c2c1)[C@@H](CO)N(S(C)(=O)=O)CC31CN(CC2CC2)C1`, the inhibition was 0.799%.

Regarding `C[C@@H]1CCCCO[C@@H](CN(C)C(=O)Nc2ccc(C(F)(F)F)cc2)[C@H](C)CN([C@H](C)CO)C(=O)c2cc(NC(=O)c3ccccc3)ccc2O1`, the inhibition was -0.72%. Under `Cc1noc(C)c1NC(=O)N(C)C[C@H]1Oc2c(NC(=O)c3nc4ccccc4s3)cccc2C(=O)N([C@@H](C)CO)C[C@@H]1C` stands -1.84%; under `C[C@H](O)C#Cc1ccc2c(c1)O[C@H](CN(C)Cc1cccnc1)[C@H](C)CN([C@H](C)CO)S2(=O)=O`, -2.82%. Under `Cc1ccc(S(=O)(=O)N(C)C[C@H]2Oc3ccc(NC(=O)Nc4cccc5ccccc45)cc3CC(=O)N([C@H](C)CO)C[C@H]2C)cc1` stands -0.526%; under `C[C@H](CO)N1C[C@H](C)[C@@H](CN(C)C(=O)Nc2ccc3c(c2)OCO3)OCCCC[C@H](C)Oc2ccc(NS(=O)(=O)c3cn(C)cn3)cc2C1=O`, -1.24%. For `O=C(C[C@H]1CC[C@H]2[C@@H](COC[C@H](O)CN2S(=O)(=O)c2cccc(F)c2)O1)NC1CCC1`, the inhibition is 0.605%. Consider `C[C@@H]1CN([C@@H](C)CO)C(=O)Cc2cc(NC(=O)CCN3CCOCC3)ccc2O[C@H]1CN(C)S(=O)(=O)c1ccccc1`, for which the inhibition was -0.675%.

Consider `CC(=O)N(C1=C(Cl)C(=O)c2ccccc2C1=O)c1ccc(C(=O)O)cc1`, for which the inhibition is 91% (active).
